mcGAS MS inh = blocks mouse cGAS cGAMP production; recombinant mouse cGAS, cGAMP by RapidFire MS; Q8C6L5; actives 0.18% (n = 130,000); AID 1259397; inhibition, % at 12.5 µM;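 active means inhibition of cGAS enzyme activity at or above 60%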;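 further: enzyme stimulated by 45 bp dsDNA with ATP and GTP substrates; cGAMP share of summed cGAMP plus half ATP and half GTP signals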
* = called active by the depositor; ! = a repeat was not active. The entries come from a sample that favours hits as a whole.

`N=C1/C(=C/c2cccs2)C(=O)N=C2SC(c3ccccc3)=NN12` gave mcGAS MS inh 44.6.
Screening Cc1c(C)n2c3c(=O)n(C)c(=O)n(C)c3nc2n1CCCc1ccccc1 returned mcGAS MS inh -6.8.
Cc1csc(SCCCn2c(=O)c3c(ncn3C)n(C)c2=O)n1 was read as mcGAS MS inh -3.1.
`Cc1cc(C)c(-c2c(O)c3c([nH]c2=O)CC(C)(C)CC3=O)c(C)c1` gave mcGAS MS inh -3.6.
CCOC(=O)NC(O/N=C(/N)c1ccccc1)(C(=O)OCC)C(F)(F)F (stereo unspecified) was read as mcGAS MS inh -5.2.
`COc1ccc(NC(=O)C2CSC3(C)CCC(=O)N23)cc1S(=O)(=O)N1CCCCC1` (stereo unspecified) gave mcGAS MS inh -5.0.
O=[N+]([O-])c1cc2c(c(CSc3ncnc4sc5c(c34)CCC5)c1)OCOC2 was read as mcGAS MS inh -5.7.
Screening CCn1nnc2c(SCC(=O)OC)ncnc21 returned mcGAS MS inh -3.9.
`CCOC(=O)CCC(=O)OC1C(OC2C(C)C(OC3CC(C)(OC)C(O)C(C)O3)C(C)C(=O)OC(CC)C(C)(O)C(O)C(C)C(=O)C(C)CC2(C)O)OC(C)CC1N(C)C` (stereo unspecified) gave mcGAS MS inh 98.6*.
Cc1cc(O)c(-c2ccn[nH]2)c(=O)o1 was read as mcGAS MS inh -2.5.
For Cc1ccc(-n2ncc3c(=O)n(NC(=O)c4ccc(Cl)c([N+](=O)[O-])c4)cnc32)cc1C the results were mcGAS MS inh -4.5.
Screening COC(=O)C1=C(C)NC(C)=C(C(=O)OCC(C)C)C1c1ccccc1[N+](=O)[O-] (stereo unspecified) returned mcGAS MS inh 65.3*!.
Screening O=C(O)C=Cc1ccc([N+](=O)[O-])o1 returned mcGAS MS inh 1.9.
For O=C(CN1CCN(C(=O)CN2CCCCC2)CC1)Nc1cccc(F)c1 the results were mcGAS MS inh -8.3.
Cc1cccc(N2CCN(S(=O)(=O)c3ccc4c(c3)OCCO4)CC2)c1 was read as mcGAS MS inh 1.5.
Screening Cc1cc(O)c(C2=Nc3ccccc3SC(c3ccc([N+](=O)[O-])cc3)C2)c(=O)o1 (stereo unspecified) returned mcGAS MS inh -4.3.
`O=c1/c(=C/c2ccc([N+](=O)[O-])cc2)sc2nc3cc(Br)cnc3n12` gave mcGAS MS inh 84.5*.
Screening NC(=O)n1c(O)c(C(=O)c2cccs2)c2cc(Cl)ccc21 returned mcGAS MS inh 69.7*.
Screening CN1C[N+]([O-])=C(c2ccccc2)C1(C)C returned mcGAS MS inh -9.0.

Bioassay records as filed in PubChem.
